# From the supplement of paper PMC9694430
# Counter-ions that a name gives are not always drawn.
# What was measured:
# Experiment in all cases: thermal shift delta Tm vs DMSO control; higher = stronger stabilization (binding)
# Conditions in all cases: 12.5 µM; protein concentration 2 µM
# LOC_OS02G45750-cb003 = system: LOC_OS02G45750-cb003
# Summary of the method: (§1)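 Rice kinase domain constructs were expressed in E. coli, purified, and tested by differential scanning fluorimetry with compound added in DMSO. Each well of a 96-well plate held 19.5 μl of 2 μM kinase in 100 mM potassium phosphate pH 7.5, 150 mM NaCl, 10% glycerol and 5 × SYPRO Orange, and fluorescence was read from 25°C to 95°C at 0.05°C/s. The melting temperature shift is the mean of triplicates, taken against protein with DMSO alone after Boltzmann fitting.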
# LOC_OS02G54510-cb004 = system: LOC_OS02G54510-cb004
# Summary of the method: as §1
# LOC_OS03G04050-cb001 = system: LOC_OS03G04050-cb001
# Summary of the method: as §1
# LOC_OS03G12390-cb001 = system: LOC_OS03G12390-cb001
# Summary of the method: as §1
# LOC_OS03G27990-cb004 = system: LOC_OS03G27990-cb004
# Summary of the method: as §1
# LOC_OS03G50450-cb001 = system: LOC_OS03G50450-cb001
# Summary of the method: as §1
# LOC_OS03G50810-cb003 = system: LOC_OS03G50810-cb003
# Summary of the method: as §1
# LOC_OS04G35114-cb001 = system: LOC_OS04G35114-cb001
# Summary of the method: as §1
# LOC_OS04G38480-cb003 = system: T1, LOC_OS04G38480-cb003
# T1 sequence (whole entry): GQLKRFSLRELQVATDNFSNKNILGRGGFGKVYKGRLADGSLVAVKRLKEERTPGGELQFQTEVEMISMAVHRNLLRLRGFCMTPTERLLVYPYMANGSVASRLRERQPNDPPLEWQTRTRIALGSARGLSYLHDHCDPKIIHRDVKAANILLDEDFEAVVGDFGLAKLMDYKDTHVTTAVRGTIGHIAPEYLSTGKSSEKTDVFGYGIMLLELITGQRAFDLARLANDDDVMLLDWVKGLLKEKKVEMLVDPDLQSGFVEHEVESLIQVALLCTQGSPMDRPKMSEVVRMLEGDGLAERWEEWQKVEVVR
# Summary of the method: as §1
# LOC_OS04G41100-cb001 = system: T2, LOC_OS04G41100-cb001
# T2 sequence (whole entry): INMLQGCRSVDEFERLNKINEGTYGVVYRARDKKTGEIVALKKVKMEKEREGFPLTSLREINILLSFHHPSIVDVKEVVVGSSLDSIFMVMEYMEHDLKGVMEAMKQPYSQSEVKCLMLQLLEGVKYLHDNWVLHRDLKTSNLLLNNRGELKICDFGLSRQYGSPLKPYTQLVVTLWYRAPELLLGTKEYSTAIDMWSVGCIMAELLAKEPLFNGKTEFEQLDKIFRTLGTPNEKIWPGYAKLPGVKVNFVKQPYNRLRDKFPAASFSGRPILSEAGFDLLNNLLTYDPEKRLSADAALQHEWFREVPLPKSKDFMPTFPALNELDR
# Summary of the method: as §1
# LOC_OS04G57630-cb004 = system: LOC_OS04G57630-cb004
# Summary of the method: as §1
# LOC_OS05G07850-cb002 = system: LOC_OS05G07850-cb002
# Summary of the method: as §1
# LOC_OS05G16824-cb004 = system: LOC_OS05G16824-cb004
# Summary of the method: as §1
# LOC_OS05G28520-cb001 = system: LOC_OS05G28520-cb001
# Summary of the method: as §1
# LOC_OS05G30820-cb001 = system: LOC_OS05G30820-cb001
# Summary of the method: as §1
# LOC_OS05G43570-cb004 = system: LOC_OS05G43570-cb004
# Summary of the method: as §1
# LOC_OS06G16330-cb003 = system: LOC_OS06G16330-cb003
# Chain of LOC_OS06G16330-cb003 (as listed by the source): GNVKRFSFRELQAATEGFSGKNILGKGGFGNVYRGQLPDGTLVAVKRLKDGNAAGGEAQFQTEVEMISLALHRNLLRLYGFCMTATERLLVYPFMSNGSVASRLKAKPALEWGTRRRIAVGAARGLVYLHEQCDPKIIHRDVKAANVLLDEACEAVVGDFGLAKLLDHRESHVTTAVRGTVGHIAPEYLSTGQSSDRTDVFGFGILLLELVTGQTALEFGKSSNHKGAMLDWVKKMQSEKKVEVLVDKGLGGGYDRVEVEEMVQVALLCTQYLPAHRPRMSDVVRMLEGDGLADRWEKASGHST
# Summary of the method: as §1
# LOC_OS06G22820-cb001 = system: T3, LOC_OS06G22820-cb001
# T3 sequence (whole entry): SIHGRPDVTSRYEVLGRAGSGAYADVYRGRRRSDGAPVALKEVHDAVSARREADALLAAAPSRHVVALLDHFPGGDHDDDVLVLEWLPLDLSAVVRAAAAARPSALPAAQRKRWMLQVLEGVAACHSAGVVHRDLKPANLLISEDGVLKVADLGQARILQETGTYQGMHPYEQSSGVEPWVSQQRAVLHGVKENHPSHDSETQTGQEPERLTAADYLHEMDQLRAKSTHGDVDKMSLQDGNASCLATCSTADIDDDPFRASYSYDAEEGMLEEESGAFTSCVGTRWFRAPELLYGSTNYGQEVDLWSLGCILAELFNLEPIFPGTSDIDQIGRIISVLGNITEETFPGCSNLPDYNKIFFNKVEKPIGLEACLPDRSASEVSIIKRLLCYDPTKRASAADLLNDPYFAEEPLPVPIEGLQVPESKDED
# Summary of the method: as §1
# LOC_OS07G06570-cb004 = system: LOC_OS07G06570-cb004
# Summary of the method: as §1
# LOC_OS07G07230-cb001 = system: LOC_OS07G07230-cb001
# Summary of the method: as §1
SMILES,thermal shift delta Tm (LOC_OS02G45750-cb003) [°C],thermal shift delta Tm (LOC_OS02G54510-cb004) [°C],thermal shift delta Tm (LOC_OS03G04050-cb001) [°C],thermal shift delta Tm (LOC_OS03G12390-cb001) [°C],thermal shift delta Tm (LOC_OS03G27990-cb004) [°C],thermal shift delta Tm (LOC_OS03G50450-cb001) [°C],thermal shift delta Tm (LOC_OS03G50810-cb003) [°C],thermal shift delta Tm (LOC_OS04G35114-cb001) [°C],thermal shift delta Tm (LOC_OS04G38480-cb003) [°C],thermal shift delta Tm (LOC_OS04G41100-cb001) [°C],thermal shift delta Tm (LOC_OS04G57630-cb004) [°C],thermal shift delta Tm (LOC_OS05G07850-cb002) [°C],thermal shift delta Tm (LOC_OS05G16824-cb004) [°C],thermal shift delta Tm (LOC_OS05G28520-cb001) [°C],thermal shift delta Tm (LOC_OS05G30820-cb001) [°C],thermal shift delta Tm (LOC_OS05G43570-cb004) [°C],thermal shift delta Tm (LOC_OS06G16330-cb003) [°C],thermal shift delta Tm (LOC_OS06G22820-cb001) [°C],thermal shift delta Tm (LOC_OS07G06570-cb004) [°C],thermal shift delta Tm (LOC_OS07G07230-cb001) [°C]
CCc1cc(Nc2nccc(-c3c(-c4ccc(OC)c(C(=O)Nc5c(F)cccc5F)c4)nc4ccccn34)n2)c(OC)cc1N1CCC(N2CCN(S(C)(=O)=O)CC2)CC1,-0.02,0.08,0.66,0.08,0.49,0.27,0.2,0.36,0.7,0.67,-0.18,0.07,-0.08,1.11,0.41,0.31,-0.08,0.94,0.75,0.69
N#CCNC(=O)c1ccc(-c2ccnc(Nc3ccc(N4CCOCC4)cc3)n2)cc1 [Momelotinib (CYT387)],7.23,1.25,0.41,2.09,0.29,1.99,2.03,3.88,3.2,2.25,3.11,11.6,3.39,0.59,0.75,0.76,7.69,0.49,0.77,0.53
"CCCS(=O)(=O)Nc1ccc(F)c(C(=O)c2c[nH]c3ncc(-c4ccc(Cl)cc4)cc23)c1F [Vemurafenib (PLX4032, RG7204)]",9.27,1.86,0.64,4.44,0.69,1.54,2.6,4.48,4.49,0.68,0.61,10.3,-0.4,1.63,0.58,1.69,8.05,1.99,2.33,0.34
Oc1cc(O)cc(/C=C/c2ccc(O)c(O)c2)c1 [Piceatannol],-0.87,0.68,0.78,-0.65,0.48,0.23,0.47,0.4,1.45,0.8,0.71,2.79,-0.53,1.37,0.74,0.72,1.4,0.94,0.43,0.27
CN1CCN(c2ccc(OC(F)(F)F)c(Nc3ncc4c(n3)-c3c(c(C(N)=O)nn3CCO)CC4)c2)CC1,0.67,-0.01,0.33,1.65,-0.02,-0.04,0.54,1.58,-0.15,0.74,2.32,0.85,-0.84,0.63,0.48,0.54,0.46,0.49,1.36,0.02
O=C1NCCc2[nH]c(-c3ccncc3)cc21,0.39,0.14,0.37,3.14,0.51,0.87,0.45,0.84,0.45,1.14,0.34,4.2,-2.22,0.25,0.53,0.46,1.3,0.55,0.4,0.42
COc1ccc(/C=C/C(=O)C2(C(=O)/C=C/c3ccc(OC)c(OC)c3)CCCCC2)cc1OC,1.45,0.31,0.85,-0.65,0.61,0.8,-0.01,0.96,0.14,0.5,-0.06,0.62,-3.56,0.12,0.75,0.25,-0.37,0.49,2.62,0.7
C[C@@H](N)[C@H]1CC[C@H](C(=O)Nc2ccncc2)CC1,0.42,-0.03,0.29,0.52,0.09,0.25,0.21,0.03,1.42,0.81,0.06,0.75,1.53,0.81,0.41,0.43,0.4,0.94,0.98,0.08
COc1cc2c(Nc3ccc(NC(=O)c4ccccc4)cc3)ncnc2cc1OCCCN1CCOCC1,2.66,0.37,0.55,0.43,0.34,0.3,1.85,2.46,0.65,0.59,1.89,5.62,1.9,1.02,0.36,0.4,1.97,0.94,0.77,0.42
O=C(Nc1cnn2ccc(N3CCC[C@@H]3c3cc(F)ccc3F)nc12)N1CC[C@H](O)C1 [Larotrectinib (LOXO-101) sulfate],1.75,0.37,0.11,-0.11,0.01,0.17,0.5,1.91,1.2,0.27,-0.61,5.23,0.04,0.01,0.53,0.03,2.16,0.35,0.63,0.56
Cc1cc(Nc2ncc(Cl)c(Nc3ccccc3S(=O)(=O)C(C)C)n2)c(OC(C)C)cc1C1CCNCC1 [Ceritinib (LDK378)],0.68,0.09,0.7,2.72,0.52,0.56,0.58,0.66,1,0.26,0.2,3.05,-1.5,0.31,0.63,0.27,4.76,0.68,1.5,0.14
Cn1ncc(Cl)c1-c1cc(C(=O)N[C@H](CN)Cc2cccc(F)c2)sc1Cl,0.37,-0.08,0.33,0,0.16,0.15,-0.04,0.42,0.52,0.2,-0.03,0.66,-1.28,0.54,0.43,0.61,0.52,0.88,1.37,0.28
